# BAZ2B block: qHTS Assay for Inhibitors of BAZ2B; Bromodomain adjacent to zinc finger domain protein 2B (Homo sapiens), Q9UIF8; AlphaScreen BAZ2B-H3K14Ac peptide displacement; Potency, µM (series often up to 114 µM), inactives show top-dose activity change, negative = inhibition, usual class: inhibitors; 4.4% of 360,000 active; note: potency is the fitted concentration of half-maximal effect; % is set by controls: 0 for no effect and ±100 for the full control effect; nearly all actives have a fitted effect of over 60% in size
#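 BAZ2B (50 nM) with biotin-H3(5-23)K14Ac peptide (50 nM) in PBS pH 7.4, 0.01% Tween-20, preformed 30 min, then compound 30 min at room temperature; top concentration 110uM. AlphaScreen streptavidin donor/nickel chelate acceptor beads (10 ug/mL final), 20 min dark, signal read.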
# PI5P4K alpha inh: qHTS for Inhibitors of phosphatidylinositol 5-phosphate 4-kinase (PI5P4K); PI5P4Kalpha enzyme, ADP-Glo luminescence, 60 min; active compounds read low; max response, %; 1.2% of 330,000 active; AID 652105, 2013; active = max response of -50% or lower; inconclusive = between -30% and -50%; inactive = -30% or higher; note: value at the top dose of about 77 µM; % is set by controls: 0 for no effect and ±100 for the full control effect
# Target sequence (P48426 whole entry, looked up): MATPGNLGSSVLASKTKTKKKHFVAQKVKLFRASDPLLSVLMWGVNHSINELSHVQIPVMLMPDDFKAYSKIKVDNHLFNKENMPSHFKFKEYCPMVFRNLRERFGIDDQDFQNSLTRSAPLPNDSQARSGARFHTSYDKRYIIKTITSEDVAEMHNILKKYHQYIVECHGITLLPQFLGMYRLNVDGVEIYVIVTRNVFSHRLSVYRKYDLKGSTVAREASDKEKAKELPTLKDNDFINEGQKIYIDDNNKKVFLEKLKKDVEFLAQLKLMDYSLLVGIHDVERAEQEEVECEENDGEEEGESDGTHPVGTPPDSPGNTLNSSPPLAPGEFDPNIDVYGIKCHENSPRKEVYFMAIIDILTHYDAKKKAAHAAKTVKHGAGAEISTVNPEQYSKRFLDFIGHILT
#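 PI5P4Kalpha ADP-Glo assay; 5 microM ATP final; 60 min RT reaction; HEPES pH 7.4/EGTA/CHAPS, 5% DMSO; controls lacking substrate or enzyme; luminescent end-point.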
# KDM4E inh: qHTS Assay for Inhibitors of Human Jumonji Domain Containing 2E (JMJD2E). AID 2147, 2009. 1.6% of 230,000 active. Potency, µM (highest dose often 57.1 µM), without a hit: at the highest dose activity change, negative = inhibition, hits mostly inhibitors. JMJD2E catalytic domain, FDH-coupled NADH fluorescence (FDH is formaldehyde dehydrogenase); active = well fitted inhibition curve with a large enough effect, not every such curve was filed as active; inconclusive = small, poorly fitted or top-dose-only effect, or another doubt; inactive = no such curve, though single readings can be large or run the other way;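 note: potency is the fitted concentration of half-maximal effect; 0% = wells with enzyme and -100% = buffer wells without enzyme; nearly all actives have a fitted effect of over 50% in size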
# L3MBTL1 block: qHTS Assay for the Inhibitors of L3MBTL1 | Lethal(3)malignant brain tumor-like protein 1 (Homo sapiens), Q9Y468 | AlphaScreen L3MBTL1–H3K9me1 peptide binding | Potency, µM (titrated, usually from 57.1 µM), for the others: top-dose activity, negative = inhibition, most hits filed as inhibitors | 0.66% of 230,000 active | AID 485360, 2010; note: potency is the fitted concentration of half-maximal effect; % is set by controls: 0 for no effect and ±100 for the full control effect; nearly all actives have a fitted effect of over 60% in size
#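 L3MBTL1 (50 nM) pre-complexed 30 min with biotinylated H3(1-15)K9me1 peptide (75 nM), then compounds added for 30 min at room temperature; AlphaScreen streptavidin donor/nickel chelate acceptor beads (10 ug/mL final) read after 30 min dark incubation.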
# JMJD2A Tudor: qHTS Assay for Inhibitors of JMJD2A-Tudor Domain. AlphaScreen JMJD2A-Tudor / H3K4me3 peptide binding. Potency, µM (top dose mostly 114 µM), without a hit: top-dose activity change, negative = inhibition, usual class: inhibitors. 4.4% of 390,000 active; note: potency is the fitted concentration of half-maximal effect; % is set by controls: 0 for no effect and ±100 for the full control effect; nearly all actives have a fitted effect of over 50% in size
# HP1b binding inh: HTS for Inhibitors of HP1-beta Chromodomain Interactions with Methylated Histone Tails. AlphaScreen HP1-beta / biotin-H3K9me3 peptide binding. Potency, µM (titrated, usually from 114 µM), inactives show top-dose activity change, negative = inhibition, actives largely listed as inhibitors. 0.56% of 390,000 active; note: potency is the fitted concentration of half-maximal effect; nearly all actives have a fitted effect of over 70% in size
# Target sequence (P83916 whole entry, looked up): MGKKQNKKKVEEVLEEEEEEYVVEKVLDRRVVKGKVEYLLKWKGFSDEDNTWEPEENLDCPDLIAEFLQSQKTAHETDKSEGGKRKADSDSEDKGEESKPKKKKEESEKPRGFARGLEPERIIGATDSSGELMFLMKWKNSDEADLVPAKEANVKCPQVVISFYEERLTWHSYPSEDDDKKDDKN
#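 HP1-beta protein (50 nM final) preincubated 30 min at room temperature with biotinylated H3(1-18)K9me3 peptide (50 nM) in PBS pH 7.4, 0.01% Tween-20, then compound added for 30 min. AlphaScreen streptavidin donor/nickel chelate acceptor beads (10 ug/mL final), 30 min dark, luminescence read.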
# An asterisk follows results filed as active; ? = inconclusive; · = no result shown; ! = not confirmed by another sample; [ ] = another dose, or the depositor's remark. Most compounds without a hit are left out; they make up all but 5.7% or so of the library. Unless noted, calls come from the whole dose curve; as a rule, active = well fitted inhibition curve with a large enough effect; inconclusive = small, poorly fitted or top-dose-only effect; inactive = no such curve, though single readings can be large or run the other way.
SMILES,BAZ2B block,PI5P4K alpha inh,KDM4E inh,L3MBTL1 block,JMJD2A Tudor,HP1b binding inh
COc1ccc(OC)c(C(O)C(C)N)c1 (stereo unspecified),0%,2,1%,-9%,-11%,48%
O=C1NC(=O)C(CCc2ccncc2)(CCc2ccccn2)C(=O)N1c1ccc(Br)cc1 (stereo unspecified),89µM*,2,13%,12%,-10%,37%
Cc1cccc(N2C(=O)NC(=O)/C(=C\c3ccc4c(c3)CCCN4Cc3ccccc3)C2=O)c1,?,?,?,-9%,-24%,15%
O=C1NC(=S)N(c2ccccc2F)C(=O)/C1=C\c1cccs1,50µM*,-91*,-6%,2%,50µM*,-12%
CN1C2CCC1CC(OC(=O)C1CCC(C(=O)OC3CC4CCC(C3)N4C)(c3ccccc3)c3ccccc31)C2 (stereo unspecified),·,·,-8%,·,·,·
CCN1C(=O)NC(=O)/C(=C\c2ccc(N3CCOCC3)cc2OC)C1=O,-24%[57.1 µM],·,-6%,-7%,·,·
COc1cc(CN2CCN(C(=O)COc3ccccc3)CC2)cc(OC)c1OC,?,5,-22%,-3%,3.2µM*,-20%
O=[N+]([O-])O[C@H]1CO[C@H]2[C@H]1OC[C@@H]2O[N+](=O)[O-],·,·,-1%[25.5 µM],·,·,·
CCn1c(O)c(/C=N/NC(=O)c2ccncc2)c(=O)[nH]c1=S,35µM*,-27,-2%,?,71µM*,48%
O=C(N/N=C/c1c(O)n(C2CCCCC2)c(=S)[nH]c1=O)c1ccccc1O,79µM*,?,·,·,7%,45%
ClC1=C(Cl)C(Cl)=C(Cl)C1=C/C=C/c1ccccc1,3.5µM*,-18,-2%,-23%,5.6µM*,6.3µM*
S=c1[nH]nc(-c2ccco2)n1Cc1ccccc1,-25%,4,?,3%,7.1µM*,-6%
CN(C)CCN(C)CCc1ccc(Cl)c(Cl)c1,·,·,-8%,·,·,·
CCc1nnc(NC(=O)CSc2ccc(-c3ccco3)nn2)s1,50µM*,-9,?,·,9%,17%
O=C1NC(=O)C(=Cc2ccc(-c3ccccc3[N+](=O)[O-])o2)C(=O)N1,?,0,20µM*,·,?,-1%
COc1cc(OC)c(OC)cc1CNCCc1ccc(F)cc1,-17%,3,·,-85%,63µM*,-16%
Fc1ccccc1N1CCN(Cc2ccc3c(c2)OCO3)CC1,35µM*,0,?,-1%,3.5µM*,?
CN(C)c1ccc(C=C2C(=O)NC(=S)NC2=O)cc1[N+](=O)[O-],?,-75*,?,-29%,35µM*,?
Cc1c(O)c(O)cc2c1CC=C1[C@]3(C)CC[C@]4(C)CC[C@@](C)(C(=O)O)CC4[C@]3(C)CC[C@]12C (stereo partly specified),·,·,4%,·,·,·
CCC(CC)N1CCN(C(=O)Cc2ccccc2)CC1,?,·,?,1%,3.2µM*,?
Cc1ccccc1NC(=O)Oc1cccc(OC(=O)c2ccccc2)c1,-2%,11,-4%,·,-11%,62%
Clc1ccccc1CN1CCN(c2ccccc2Cl)CC1,35µM*,·,?,·,5.6µM*,?
COC(=O)c1c(NC(=O)C2CC=CCC2C(=O)O)sc2c1CCCCC2 (stereo unspecified),?,-4,·,·,-32%,?
C1=C(c2c[nH]c3ccccc23)CCNC1,-11%,·,25µM*,-12%,·,·
O=C(O)C1Sc2[nH]c(=O)sc2C2c3cc(Cl)ccc3OC(=O)C12 (stereo unspecified),?,?,14µM*,-12%,?,-16%
SMILES,BAZ2B block,PI5P4K alpha inh,KDM4E inh,L3MBTL1 block,JMJD2A Tudor,HP1b binding inh
Brc1c(NC2=NCCN2)ccc2nccnc12,1%,·,20µM*,-2%,·,·
CN(C)C(=O)Oc1cccc([N+](C)(C)C)c1,-17%,-2,-10%,-5%,5%,51%
Cc1ccc(-n2nc(C)c(C3C(C#N)=C(N)Oc4c3c(=O)oc3ccccc43)c2Cl)cc1 (stereo unspecified),2%,·,8%,-10%,·,·
O=C1NC(=O)N(Cc2ccccc2)C(=O)/C1=C\c1ccco1,40µM*,-86*,-13%,?,?,?
CCOc1ccccc1NC(=O)c1sc2nc3c(cc2c1N)CN(Cc1ccccc1)CC3,-2%[57.1 µM],·,·,·,0%,53%
CC/C(=N\NC(=O)c1ccccc1O)c1c(O)n(C2CCCCC2)c(=O)[nH]c1=O,-2%,-74*,·,·,-33%,8%
COc1ccc2c3c([nH]c2c1)C(C)NCC3 (stereo unspecified),?,-18,?,-16%,50µM*,-13%
Cc1cc(C)cc(N2C(=O)NC(=O)/C(=C\C=C\c3ccco3)C2=O)c1,?,-30,-14%,?,?,?
COc1cccc(CN2CCN(C(=O)Cc3ccccc3OC)CC2)c1,-10%,1,·,·,-5%,30%
CC(C)c1ccc(-n2c(O)c(/C=N/NC(=O)c3ccccc3O)c(=O)[nH]c2=S)cc1,50µM*,-65*,?,-42%,79µM*,20%
CC(C)c1cc2c(c(O)c1O)[C@]1(C(=O)O)CCCC(C)(C)C1CC2 (stereo partly specified),·,·,13µM*,·,·,·
O=c1c2ccc(Cl)cc2[nH]c(=S)n1-c1cccnc1,-21%,-5,-5%,-8%,18µM*,22%
NC(N)=NOCCC(N)C(=O)O (stereo unspecified),·,·,5%,·,·,·
O=C1NC(=O)N(c2ccccc2)C(=O)/C1=C\c1ccc([N+](=O)[O-])s1,35µM*,-74*,?,·,22µM*,16µM*
O=C(COC(=O)c1cccnc1Cl)NCCc1ccc(F)cc1,·,0,·,4%,0%,46%
CC[C@@H]1CN2CCc3cc(OC)c(OC)cc3[C@H]2C[C@@H]1C[C@@H]1NCCc2cc(O)c(OC)cc21,·,·,-10%[25.5 µM],·,·,·

# High-throughput results: PubChem BioAssay, National Center for Advancing Translational Sciences (NCATS)
